These results are taken from the OligoGym collection.
Note: reference of the scale not given here.

The assay has as its target EIF4EBP2. Put plainly: pooled miR-30 sensor sort-seq; sequence = guide strand. To be noted: shRNA.
Sequence TTGTTCAAATTGTTTACTTCTA returned a sensor-assay potency score (higher = more potent) of -0.655.

Consider TAAATGATTCGAGTTCCTCCCG, for which the sensor-assay potency score (higher = more potent) was determined as 0.0359.

Sequence AATAGTCATGAGGTAGCTGCGC yielded a sensor-assay potency score (higher = more potent) of -0.823.

TTCTACTTTGGAGTCTTCAATT: the sensor-assay potency score (higher = more potent) was -1.52.

Consider TGATTCGAGTTCCTCCCGGTGT, for which the sensor-assay potency score (higher = more potent) was -0.789.

With AAACTTTCTGTCATAAATGATT, the sensor-assay potency score (higher = more potent) was -1.63.

With TTGGAGTCTTCAATTAAGGTGC, the sensor-assay potency score (higher = more potent) was -0.116.

As to TTGTTCAAGTTGTTCAAATTGT, the sensor-assay potency score (higher = more potent) was -0.233.

For the sequence TTTCTGTCATAAATGATTCGAG, the sensor-assay potency score (higher = more potent) is -0.301.

In turn, TCGCTGATGGCCACGGTGCGGG gave a sensor-assay potency score (higher = more potent) of -1.63.

Take TCAAATTGTTTACTTCTACTTT: the sensor-assay potency score (higher = more potent) was -0.42.

AATGATTCGAGTTCCTCCCGGT registered a sensor-assay potency score (higher = more potent) of 0.498.

Take AATTGTTTACTTCTACTTTGGA: the sensor-assay potency score (higher = more potent) turned out to be 0.534.

TACTTCTACTTTGGAGTCTTCA gave a sensor-assay potency score (higher = more potent) of -0.613.

TAGTCATGAGGTAGCTGCGCGG returned a sensor-assay potency score (higher = more potent) of -1.17.

TTCAATTAAGGTGCCAGGGCTA: the sensor-assay potency score (higher = more potent) was -0.657.

ATGTTTCCTGTCGTGATTGTTC had a sensor-assay potency score (higher = more potent) of -0.959.

Regarding TGTTCAAATTGTTTACTTCTAC, the sensor-assay potency score (higher = more potent) was -0.311.

TCCAACAGAAACTTTCTGTCAT returned a sensor-assay potency score (higher = more potent) of -0.136.

Take TGGTGCAATAGTCATGAGGTAG: the sensor-assay potency score (higher = more potent) was -1.72.

TACTTTGGAGTCTTCAATTAAG: the sensor-assay potency score (higher = more potent) is -1.27.

The sequence TTCTGTCATAAATGATTCGAGT gave a sensor-assay potency score (higher = more potent) of -1.23.

In the case of ATAGTCATGAGGTAGCTGCGCG, the sensor-assay potency score (higher = more potent) was -0.462.

AAATGATTCGAGTTCCTCCCGG yielded a sensor-assay potency score (higher = more potent) of -0.69.
